Where “and” joins values, the source holds several entries; their conditions need not be identical. Identical values can stand only once. Screen size: about 5,500 compounds; about 2,000 (36%) were called active. Roughly 18% stayed inconclusive and do not appear here. Rule as the data show it: active = normalized growth mostly below about 0.91 (no sharp cut-off); inconclusive = no clear call, values can overlap the other calls; inactive = mostly above about 0.92. This is one part of the list.
Experiment: chemical genetic growth profiling, strain panel (AID 1159580);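 also: tested at 20 µM; growth read once vehicle control cultures reached saturation at 30 °C; 1 = growth at the plate median or of vehicle wells; lower values mean less growth of the strain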
Settings: S. cerevisiae deletion strains, growth OD

Measured: normalized growth

COc1c(O)cc(O)cc1O
inactive: locus YAL021C, strain ccr4, stronger effect = lower value 1.01 | locus YAL026C, strain drs2, stronger effect = lower value 1.02 | locus YAL030W, strain snc1, stronger effect = lower value 0.999 | locus YBL061C, strain skt5, stronger effect = lower value 0.996 | locus YBR009C, strain hhf1, stronger effect = lower value 1.02 | locus YBR021W, strain FUR4, stronger effect = lower value 0.985 | locus YBR023C, strain chs3, stronger effect = lower value 1.01 | locus YBR171W, strain sec66, stronger effect = lower value 0.994 | locus YBR229C, strain ROT2, stronger effect = lower value 1 | locus YBR231C, strain swc5, stronger effect = lower value 1.01 | locus YBR279W, strain paf1, stronger effect = lower value 1 | locus YCL011C, strain gbp2, stronger effect = lower value 1.01 | locus YCL016C, strain dcc1, stronger effect = lower value 1.01 | locus YCL029C, strain bik1, stronger effect = lower value 1.02 | locus YCL061C, strain MRC1, stronger effect = lower value 1 | locus YCL069W, strain vba3, stronger effect = lower value 1 | locus YCR088W, strain abp1, stronger effect = lower value 0.992 | locus YDL005C, strain med2, stronger effect = lower value 0.983 | locus YDL035C, strain GPR1, stronger effect = lower value 1.07 | locus YDL040C, strain nat1, stronger effect = lower value 0.981 | locus YDL074C, strain BRE1, stronger effect = lower value 1.06 | locus YDL101C, strain DUN1, stronger effect = lower value 0.992 | locus YDL185W, strain tfp1, stronger effect = lower value 0.978 | locus YDL192W, strain arf1, stronger effect = lower value 1 | locus YDR001C, strain nth1, stronger effect = lower value 1 | locus YDR069C, strain doa4, stronger effect = lower value 1 | locus YDR101C, strain arx1, stronger effect = lower value 1.04 | locus YDR137W, strain rgp1, stronger effect = lower value 1.04 | locus YDR159W, strain sac3, stronger effect = lower value 0.976 | locus YDR162C, strain NBP2, stronger effect = lower value 1.06 | locus YDR195W, strain ref2 0.951 | locus YDR297W, strain sur2, stronger effect = lower value 0.998 | locus YDR318W, strain mcm21, stronger effect = lower value 1 | locus YDR334W, strain swr1, stronger effect = lower value 0.994 | locus YDR335W, strain msn5, stronger effect = lower value 1 | locus YDR388W, stronger effect = lower value 0.997 | locus YDR392W, strain spt3, stronger effect = lower value 1.01 | locus YDR502C, strain sam2, stronger effect = lower value 0.998 | locus YEL003W, strain gim4, stronger effect = lower value 1.02 | locus YEL037C, strain rad23, stronger effect = lower value 1 | locus YEL061C, strain CIN8 (second series), stronger effect = lower value 1.01 | locus YEL061C, strain CIN8, stronger effect = lower value 1.01 | locus YER015W, strain faa2, stronger effect = lower value 1 | locus YER016W, strain bim1, stronger effect = lower value 0.996 | locus YER110C, stronger effect = lower value 0.991 | locus YER111C, strain swi4, stronger effect = lower value 0.989 | locus YER155C, strain BEM2 (second series), stronger effect = lower value 1.02 | locus YER155C, strain BEM2, stronger effect = lower value 0.989 | locus YER167W, strain BCK2, stronger effect = lower value 1 | locus YFR010W, strain ubp6, stronger effect = lower value 0.999 | locus YGL078C, strain dbp3, stronger effect = lower value 0.969 | locus YGL086W, strain mad1, stronger effect = lower value 1.01 | locus YGL167C, strain pmr1, stronger effect = lower value 0.998 | locus YGL173C, strain kem1, stronger effect = lower value 0.999 | locus YGL227W, strain vid30, stronger effect = lower value 0.988 | locus YGL240W, strain doc1, stronger effect = lower value 0.992 | locus YGL248W, strain PDE1, stronger effect = lower value 0.996 | locus YGL253W, strain hxk2, stronger effect = lower value 1.01 | locus YGR078C, strain PAC10, stronger effect = lower value 1.02 | locus YGR135W, strain pre9, stronger effect = lower value 0.972 | locus YGR252W, strain gcn5, stronger effect = lower value 0.997 | locus YHR013C, strain ard1, stronger effect = lower value 1.01 | locus YHR027C, strain rpn1, stronger effect = lower value 0.988 | locus YHR030C, strain SLT2, stronger effect = lower value 1.01 and 1.05 | locus YHR079C, strain IRE1 (second series), stronger effect = lower value 0.997 | locus YHR079C, strain IRE1, stronger effect = lower value 1.02 | locus YHR094C, strain hxt1, stronger effect = lower value 1 | locus YHR129C, strain ARP1, stronger effect = lower value 0.998 | locus YHR142W, strain chs7, stronger effect = lower value 1.03 | locus YHR200W, strain rpn10, stronger effect = lower value 0.984 | locus YIL066C, strain RNR3, stronger effect = lower value 1 | locus YIL073C, strain SPO22, stronger effect = lower value 1.05 | locus YIL125W, strain kgd1, stronger effect = lower value 1 | locus YIR030C, strain dcg1, stronger effect = lower value 1.01 | locus YJL092W, strain hpr5, stronger effect = lower value 0.995 | locus YJL095W, strain BCK1 (second series), stronger effect = lower value 1 | locus YJL095W, strain BCK1, stronger effect = lower value 0.998 and 1.05 | locus YJL115W, strain asf1, stronger effect = lower value 0.992 | locus YJL129C, strain trk1, stronger effect = lower value 0.989 | locus YJL134W, strain LCB3, stronger effect = lower value 0.997 | locus YJL154C, strain vps35, stronger effect = lower value 0.995 | locus YJL164C, strain tpk1, stronger effect = lower value 1.01 | locus YJL166W, strain qcr8, stronger effect = lower value 1.05 | locus YJL168C, strain set2, stronger effect = lower value 1 | locus YJL187C, strain SWE1 (second series), stronger effect = lower value 0.997 | locus YJL187C, strain SWE1, stronger effect = lower value 1 | locus YJR043C, strain POL32, stronger effect = lower value 1.07

Reference: PubChem BioAssay AID1159580 (chemical genetic matrix, 2015)
